This is an account of results in PubChem BioAssay (NCATS).

Structures are written as SMILES. Several values for one entry are separate records, joined by “and”; a condition that tells them apart may be missing. Identical values can stand only once. Inconclusive results are not listed. Some compounds were tested as several samples or in several runs, with calls that do not always agree. A number with no mark means an inactive call. Activity calls are given as the source filed them. Calls follow the shape of the dose curve; as a rule, active = well fitted inhibition curve with a large enough effect; inconclusive = small, poorly fitted or top-dose-only effect; inactive = flat fitted curve, though single readings scatter.

In one test the test system is HEK293. Briefly: Cytotoxic Profiling of Annotated Libraries Using Quantitative High-Throughput Screening (AID 1296008). As to max response: % is scaled to controls: 0 for no effect and ±100 for the full control effect. As to conditions: Five cell lines viability, CellTiter-Glo ATP luminescence, 48-72 h; max response: stronger effect = lower value. An outline of the steps: (§1)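 Compounds were pin-transferred onto cells and incubated 48 or 72 hr at 37 degree Celsius, 95% humidity. CellTiter-Glo was added, plates sat 10 min at room temperature, then ATP-coupled luminescence was imaged as the viability read-out.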

Another test deals with KB-3-1. Described as above. As to conditions: Five cell lines viability, CellTiter-Glo ATP luminescence, 48-72 h; max response: stronger effect = lower value. An outline of the steps: as §1
In general terms: In ATP-based viability assays light output follows the ATP content of the culture.

In the next test the test system is NIH3T3. Described as above. As to conditions: Five cell lines viability, CellTiter-Glo ATP luminescence, 48-72 h; max response: stronger effect = lower value. In outline: as §1
The next test relates to MCC-26. Nature of the test: qHTS assay to identify novel small-molecules to repurpose for Merkel cell carcinoma treatment (AID 1296009). As to conditions: MCC and control cell lines, CellTiter-Glo viability, 72 h; series mostly up to 46 µM. In outline:
(§2)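 Viability readout: ATP luminescence (CellTiter-Glo) after 72 hr drug exposure at 37 degree celsius. Dose-response format was 8 points for NPC and 11 points for MIPE; data normalized to in-plate controls.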
A general note: Quantitative high-throughput screening tests each substance at several concentrations.

The subject of test [1] is HaCat. Briefly: Cytotoxic Profiling of Annotated Libraries Using Quantitative High-Throughput Screening (AID 1296008). As to max response: % is scaled to controls: 0 for no effect and ±100 for the full control effect. As to conditions: Five cell lines viability, CellTiter-Glo ATP luminescence, 48-72 h; max response: stronger effect = lower value. An outline of the steps:
as §1

The subject of a further test is MCC-13. Nature of the test: qHTS assay to identify novel small-molecules to repurpose for Merkel cell carcinoma treatment (AID 1296009). As to conditions: MCC and control cell lines, CellTiter-Glo viability, 72 h; series mostly up to 46 µM. In outline:
as §2

Another test deals with W2. Nature of the test: qHTS profiling for inhibitors of Plasmodium falciparum proliferation (AID 504749). As to conditions: P. falciparum in erythrocytes, SYBR Green DNA, 72 h; series mostly up to 28.7 µM. In outline:
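Quantitative HTS: compounds pinned into medium, infected erythrocytes added (0.3% parasitemia, 2.5% hematocrit), 72 h culture at 37 C under 5% CO2. Saponin/Triton lysis with SYBR Green I, overnight RT, then fluorescence read.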

The test system of test [2] is HACAT. Nature of the test: qHTS assay to identify novel small-molecules to repurpose for Merkel cell carcinoma treatment (AID 1296009). As to conditions: MCC and control cell lines, CellTiter-Glo viability, 72 h; series mostly up to 44.8 µM. An outline of the steps: as §2
Also: nearly all actives have a fitted effect of over 60% in size.
Potency is read from the fitted curve at half-maximal effect.

For the compound `COc1cc2ncn(-c3cc(OCc4ccccc4C(F)(F)F)c(C(N)=O)s3)c2cc1OC`, the Potency in the test with HEK293 was 0.469 µM (active); in the test with KB-3-1, 0.418 µM (active). For the same compound, the max response in the test on NIH3T3 is -29.2%. For the same compound, in the test with MCC-26, the Potency result is “inactive”.
As for `COc1cc2ncnc(Nc3ccc(F)c(Cl)c3)c2cc1NC(=O)C=CCN1CCCCC1`, the max response in the test with HaCat [1] is -96.7%; in the test on NIH3T3, -20.4%. Besides, the outcome in the test on KB-3-1 was inactive. The Potency result in the test with MCC-13 and with MCC-26 was “inactive” each time.
Consider `CC(C)(C)NC(=O)[C@H]1CN(Cc2cccnc2)CCN1C[C@@H](O)C[C@@H](Cc1ccccc1)C(=O)N[C@H]1c2ccccc2C[C@H]1O`, for which, in the test with W2, the Potency is 6.01 µM (active). In addition, the max response in the test with KB-3-1 is -44.5%. The Potency entry with MCC-13 and in the test with MCC-26 was “inactive” in each case.
For the compound `O=C(O)CO.[NH2-].[NH2-].[Pt+2]`, the Potency entry in the test on W2 is “inactive”.
Turning to `COc1c(N2C[C@@H]3CCCN[C@H]3C2)c(F)cc2c(=O)c(C(=O)O)cn(C3CC3)c12`, in the test with W2, the Potency entry was “inactive”.
Take `C=CC(=O)Nc1cc2c(Nc3ccc(F)c(Cl)c3)ncnc2cc1C#CC(C)(C)N1CCN(C)CC1`: the Potency was 2.96 µM (active) with HEK293, 2.09 µM (active) in the test on HaCat [1], 11.8 µM (active) in the test on MCC-13 and 10.5 µM (active) in the test on MCC-26.
As for `CC(C)c1ccccc1Cc1cc(C(=O)Nc2ccc(S(=O)(=O)c3ccccc3C(C)(C)C)cc2)c(O)c(O)c1O`, the Potency with KB-3-1 was 8.33 µM (active).
Consider `COCCn1c2c([n+](Cc3cnccn3)c1C)C(=O)c1ccccc1C2=O`, for which the Potency is 0.0166 µM (active) with HEK293; 0.0743 µM (active) in the test with HaCat [1]; 0.0148 µM (active) in the test with KB-3-1; 16.6 µM (active) in the test on NIH3T3; 0.59 µM (active) in the test with MCC-13; 0.296 µM (active) in the test with MCC-26.
Turning to `O=C(O)c1ccc2cc(-c3ccc(O)c(C45CC6CC(CC(C6)C4)C5)c3)ccc2c1`, the Potency was 1.87 µM (active) in the test on HEK293, 1.66 µM (active) in the test on NIH3T3 and 2.64 µM (active) in the test with MCC-13. The max response with KB-3-1 is 7.83%.
As for `CC(C)(O)CCc1ccc(OCc2cc(-c3cccc(OC(F)F)c3)c3ncccc3c2)cc1`, in the test with HaCat [1], the result was inactive. The max response in the test on NIH3T3 was 4.85%. For the same compound, the Potency result in the test with HACAT [2] and in the test on MCC-13 was “inactive” each time.
As for `Cc1c(NC(=O)OC[C@@H]2COCCN2)cn2ncnc(Nc3ccc4c(cnn4Cc4cccc(F)c4)c3)c12`, the Potency was 14.8 µM (active) and 23.1 µM (active) with HEK293; 4.69 µM (active) and 2.91 µM (active) in the test with HaCat [1]; 20.9 µM (active) with NIH3T3. For the same compound, the max response was -29.5% in the test on KB-3-1 and 3.43% with NIH3T3. Also, the Potency entry in the test on MCC-13 and in the test with MCC-26 was “inactive” each time.
As for `COc1cc(OC2CCN(C)CC2)ccc1Nc1ncc2c(n1)n(C1CCCC1)c(=O)n2C`, the Potency in the test on HEK293 is 3.72 µM (active); in the test on HaCat [1], 13.2 µM (active); with KB-3-1, 4.18 µM (active); in the test with NIH3T3, 18.7 µM (active). In addition, the Potency entry with MCC-26 was “inactive”.
As to `C[C@]1(CO)CN(c2cc(C(=O)Nc3ccc4c(c3)-c3c(c(C(N)=O)nn3-c3ccc(F)cc3)CC4)c(Cl)cn2)C[C@@]1(C)CO`, the Potency in the test on HEK293 was 4.69 µM (active) and 9.2 µM (active); in the test with HaCat [1], 13.2 µM (active). The max response was -15.8% in the test on KB-3-1 and -26% with NIH3T3.
As for `CC[C@H]1CN2CCc3cc(OC)c(OC)cc3[C@H]2C[C@@H]1C[C@@H]1NCCc2cc(OC)c(OC)cc21`, in the test on W2, the Potency was 0.151 µM (active).
Consider `Cc1cc(Nc2cc(NC(=O)c3c(Cl)cccc3Cl)ccn2)nc(N)n1`, for which the Potency with HEK293 was 0.935 µM (active); in the test with KB-3-1, 0.418 µM (active); in the test on NIH3T3, 3.72 µM (active).
Regarding `Nc1ccn([C@@H]2O[C@H](CO)[C@H](O)C2(F)F)c(=O)n1`, in the test on W2, the Potency was 0.19 µM (active).
In the case of `CCCCOc1c(C(=O)c2c(F)cc(C)cc2F)cnc2n[nH]cc12`, the Potency in the test on HEK293 was 14.8 µM (active) and 2.59 µM (active); with NIH3T3, 16.6 µM (active). In the test with KB-3-1, the compound was called inactive. For the same compound, the Potency entry with MCC-13 and in the test with MCC-26 was “inactive” each time.
For the compound `Cc1cnc(-c2cnc(NCCNc3ccc(C#N)cn3)nc2-c2ccc(Cl)cc2Cl)[nH]1`, the max response in the test with HEK293 was -23.2% and -27.2%; with KB-3-1, -14.7% and -1.89%. Moreover, the outcome in the test with HaCat [1] and in the test with NIH3T3 was inactive. Besides, the Potency entry in the test with HACAT [2] and in the test on MCC-26 was “inactive” each time.
`CC(=O)Nc1sc2c(c1-c1nc3ccccc3s1)CNC2`: the Potency is 11.8 µM (active) in the test on HEK293 and 23.5 µM (active) in the test on KB-3-1. Further, in the test on MCC-13, the Potency result was “inactive”.
As to `Nc1ccc(S(=O)(=O)Nc2ncccn2)cc1`, the Potency result in the test with W2, in the test on HACAT [2], in the test on MCC-13 and in the test on MCC-26 was “inactive” in each case.
On to `COC(=O)C1=C(C)NC(C)=C(C(=O)OCCN2CCN(C(c3ccccc3)c3ccccc3)CC2)C1c1cccc([N+](=O)[O-])c1` (stereo not drawn), for which the Potency in the test on W2 was 1.35 µM (active); with HEK293 it was 11.9 µM (active). In addition, the max response in the test with KB-3-1 is -4.82%. Moreover, the Potency result with MCC-26 was “inactive”.
`O=C(Nc1nc2cccc(-c3ccc(CN4CCS(=O)(=O)CC4)cc3)n2n1)C1CC1`: the Potency with HEK293 is 10.5 µM (active) and 10.3 µM (active); with KB-3-1, 8.33 µM (active). Also, the max response in the test on NIH3T3 is -23.2%. The Potency entry with MCC-13 was “inactive”.
For the compound `COC(=O)Nc1nc2ccc(C(=O)c3ccc(F)cc3)cc2[nH]1`, the Potency in the test on HEK293 is 590 nM (active) and 820 nM (active); in the test with KB-3-1 it was 833 nM (active) and 1.46 µM (active). Also, in the test on HaCat [1], the compound was called inactive. Also, the Potency result in the test on HACAT [2] was “inactive”.
On to `COc1ccc(C(=O)CC2(O)C(=O)Nc3c(Cl)ccc(Cl)c32)cc1` (stereo not drawn), for which the Potency was 2.64 µM (active) with HEK293; 4.11 µM (active) in the test with HaCat [1]; 3.72 µM (active) and 5.17 µM (active) with KB-3-1; 9.35 µM (active) and 2.91 µM (active) in the test with NIH3T3.
With `CC(C)c1noc(N2CCC(COc3ccc(-c4ccc(S(C)(=O)=O)cc4)nc3)CC2)n1`, the Potency in the test with HEK293 was 7.43 µM (active) and 8.2 µM (active). Besides, the max response was -15.4% and 4.61% with HaCat [1]; -1.13% and 3.22% with NIH3T3. The Potency result in the test with MCC-13 is “inactive”.
